Screening data deposited in PubChem BioAssay by National Center for Advancing Translational Sciences (NCATS).
This is a sample that favours compounds with a hit; in the whole collection about 3% have one here.
Tau fibril FP: inhibitors of human tau fibril formation | Potency, µM (series often up to 57.7 µM), actives largely listed as inhibitors | hit rate 0.39% among 280,000 | AID 1468 | K18 P301L tau heparin fibrillization, Alexa594 FP, 6 h; further: nearly all actives have a fitted effect of over 55% in size
Target sequence (P10636 561-689 P618L limits assumed): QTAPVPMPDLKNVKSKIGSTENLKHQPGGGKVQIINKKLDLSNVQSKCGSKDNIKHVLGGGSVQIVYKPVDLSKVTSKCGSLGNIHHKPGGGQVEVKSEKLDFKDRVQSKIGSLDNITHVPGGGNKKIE
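Compound effects on tau fibrillization are measured by Alexa 594 fluorescence polarization (ex 555, em 632 nm). K18 P301L tau is used at 15 uM with 0.24 uM labeled tracer, and 20 uM heparin induces aggregation over 6 hr at 37 C.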
Tau fibril ThT: blocks human tau fibril formation measured by thioflavin T | AID 1460 | hit rate 2.1% among 270,000 | recombinant tau K18 P301L, heparin-induced fibrillization, ThT fluorescence | Potency, µM (titrated, usually from 57.4 µM), most hits filed as inhibitors; further: nearly all actives have a fitted effect of over 55% in size
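K18 P301L tau (15 uM + 0.24 uM Alexa 594-tagged), heparin 20 uM, NaOAc pH 7, 6 h 37 C; ThT 30 uM, 1 h RT, ex 450/em 510 nm.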
TexasRed fluor: Texas Red fluorescence interference in TRb-SRC2 counter-screen; Potency, µM (series often up to 106 µM); hit rate 0.29% among 280,000; TRb/SRC2 Texas Red total fluorescence interference; AID 1479; active means well fitted curve in either direction with a large enough effect; inconclusive means small, poorly fitted or top-dose-only effect
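Human TRβ ligand-binding domain (0.6 uM) and Texas Red SRC2 peptide (20 nM) in Tris buffer with 1 uM T3 and 5% DMSO were incubated with pinned compound for 5 hr at ambient temperature. Total fluorescence was computed as S + 2P (555/632 nm).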
Tau fluor cs: counter-screen for tau fibril formation inhibitors | tau K18 P301L (four-repeat tau fragment) Alexa594 fluorescence, heparin fibrillization | Potency, µM (series often up to 57.7 µM) | hit rate 0.93% among 280,000 | AID 1463; further: nearly all actives have a fitted effect of over 55% in size
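Human K18 P301L tau (15 uM unlabeled plus 0.24 uM Alexa 594-labeled, final) in 100 mM sodium acetate pH 7 was mixed with compound and 20 uM heparin and incubated 6 hr at 37 C.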
TRb-SRC2 inh: TRbeta-SRC2 interaction inhibition. hit rate 0.065% among 280,000. P10828. Potency, µM (titrated, usually from 106 µM), usual class: inhibitors. TRbeta-SRC2 peptide binding, fluorescence polarization; receptor liganded with 1 µM T3; further: nearly all actives have a fitted effect of over 50% in size
Target sequence (P10828 whole entry, looked up): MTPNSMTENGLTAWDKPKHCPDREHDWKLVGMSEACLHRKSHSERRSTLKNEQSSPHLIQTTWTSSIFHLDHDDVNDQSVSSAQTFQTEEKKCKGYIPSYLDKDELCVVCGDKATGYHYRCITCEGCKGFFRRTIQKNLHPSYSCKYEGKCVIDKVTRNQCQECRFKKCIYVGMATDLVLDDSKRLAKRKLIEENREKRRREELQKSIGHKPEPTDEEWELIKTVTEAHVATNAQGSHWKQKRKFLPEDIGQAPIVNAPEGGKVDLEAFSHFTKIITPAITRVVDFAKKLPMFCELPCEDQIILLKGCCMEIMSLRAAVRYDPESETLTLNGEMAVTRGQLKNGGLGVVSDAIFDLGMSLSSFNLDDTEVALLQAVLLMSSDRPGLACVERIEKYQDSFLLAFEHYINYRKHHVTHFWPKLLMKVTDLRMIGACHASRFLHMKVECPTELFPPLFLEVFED
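Decrease in fluorescence polarization of 20 nM Texas Red SRC2 coactivator peptide flagged inhibition of its binding to 0.6 uM TRb LBD; 1 uM T3 included, incubation 5 hr, ex 555/em 632 nm.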
Each line names hits and unclear results; the compound was inactive in the other large screens; [ ] = remark or other dose. Unless noted, the call rests on the fitted dose curve; in most records, active means well fitted curve in the direction sought with a large enough effect; inconclusive means small, poorly fitted or top-dose-only effect, or another doubt; inactive means no such curve, though single readings can be large; an effect the other way counts as inactive or inconclusive.

O=C(OCn1ncc(Cl)c(Cl)c1=O)c1ccccc1Cl	Tau fibril ThT 14.1µM
C#CCCCO/N=C1/C[C@@H](O)[C@@H](O)[C@@H]2[C@H]3C(=O)N(c4ccc(F)cc4F)C(=O)[C@@H]3CC[C@H]12	none
CCOc1ccc(-c2csc(/C(C#N)=C\c3ccc(O)c([N+](=O)[O-])c3)n2)cc1	Tau fibril FP inconclusive, Tau fibril ThT 1.3µM, Tau fluor cs 7.1µM[quencher]
O=[N+]([O-])c1ccc(/C=N/Nc2nc(-c3ccccc3)c3cc(Br)ccc3n2)o1	Tau fibril ThT 2.82µM
O=[N+]([O-])c1cccc(-c2cn3nc(-c4ccccc4)c(-c4ccccc4)nc3n2)c1	none
COC(=O)CSCc1nc2ccccc2[nH]c1=O	Tau fibril FP inconclusive, Tau fibril ThT 31.6µM
Cc1ccc(OCc2nnc(NC(=O)c3ccco3)s2)cc1	none
CCn1c(CSc2nnc(-c3cccnc3)n2-c2ccccc2C)nc2cc(C(=O)O)ccc21	Tau fibril FP inconclusive, Tau fibril ThT inconclusive, TexasRed fluor 39.8µM[fluorescent], TRb-SRC2 inh 11.2µM
COc1ccc(CCC(=O)NCc2nc3cccnc3n2Cc2ccc(OC)cc2)cc1	Tau fibril FP inconclusive, Tau fibril ThT inconclusive
O=C(c1ccc(N2CCCCC2)c([N+](=O)[O-])c1)N1CCOCC1	none
CCc1ccc2c(c1)N(C[C@H](C)CN(C)C)c1ccccc1S2	none (no result: Tau fibril FP, Tau fibril ThT, Tau fluor cs)
CNc1sc(C(=O)c2cccs2)c(N)c1-c1nc2ccccc2s1	Tau fibril FP 31.6µM, Tau fibril ThT 7.94µM, Tau fluor cs 11.2µM[quencher]
COC(=O)CCSc1cc(NCCOC(C)=O)c([N+](=O)[O-])c2nonc12	Tau fibril ThT 11µM, Tau fluor cs inconclusive
Nc1c(C(=O)Nc2cccc(F)c2)c2ccccn2c1C(=O)c1ccccc1	none
COc1ccc(/C=C2\SC(=N)N(c3nccs3)C2=O)cc1OC	Tau fibril ThT 10µM
C(=N\Nc1nc2ccccc2s1)/c1cccs1	Tau fibril FP inconclusive, Tau fibril ThT 14µM, Tau fluor cs 14µM[quencher]
CCCn1c(O)c(N=Nc2ccc3ccccc3n2)c2ccccc21	Tau fibril ThT 12.6µM
CC(C)(C)c1n[nH]c(=O)n(N)c1=O	none (no result: Tau fibril FP, Tau fibril ThT, Tau fluor cs)
Cc1cc(C)c(S(=O)(=O)/N=C2/C=C(SCC(=O)O)C(=O)c3ccccc32)cc1C	Tau fibril FP 10µM, Tau fibril ThT 7.1µM, Tau fluor cs inconclusive, TRb-SRC2 inh inconclusive
Cc1ccsc1/C=N/Nc1nc2ccccc2s1	Tau fibril FP inconclusive
Nc1cc(=O)[nH]c(=S)n1-c1ccccc1	none
O=C1c2ccccc2C(=O)C12OC2c1ccc(Cl)cc1 (configuration not stated)	Tau fibril FP inconclusive, Tau fibril ThT 3.2µM
Cc1sc2ncnc(N/N=C/c3ccc(O)cc3)c2c1C	Tau fibril ThT 4.47µM, Tau fluor cs 12.6µM[quencher]
COc1cccc(NC(=O)Cn2c(=O)n(-c3ccccc3)c(=O)c3ccc(C(=O)NCc4ccc5c(c4)OCO5)cc32)c1	Tau fibril FP 32µM
CCN(CC)c1ccc(/C=C2/SC(=O)N(C(C)C)C2=O)o1	Tau fibril ThT 17.8µM
CCOc1cc(N(CC)CC)ccc1/C=C(/C#N)c1nc2ccccc2[nH]1	Tau fibril ThT inconclusive, Tau fluor cs 10µM[quencher]
CCc1cccc(C)c1NS(=O)(=O)c1cc2[nH]c(=O)c(=O)[nH]c2cc1C	none
CC1(C)CC(=O)c2c(oc3cc(O)c(O)cc23)C1	Tau fibril FP inconclusive, Tau fibril ThT 28µM, Tau fluor cs inconclusive
Nc1c(C(=O)Nc2ccc(F)cc2)sc2nc(-c3ccco3)ccc12	Tau fibril ThT 6.3µM, Tau fluor cs inconclusive
Cc1cccc(CN2CCC(CNC(=O)c3c(C)oc4ncnc(N5CCCCC5)c34)CC2)c1	none
Cc1cccc(NC(=O)CCCCCn2c(=O)[nH]c3ccsc3c2=O)c1	none
COC(=O)CC1Oc2cc3oc4c(c3cc2O1)C(=O)CC(C)(C)C4 (configuration not stated)	none
COc1ccc(N2CCN(CCCNC(=O)c3ccc4nc(CCc5ccccc5)oc4c3)CC2)cc1	Tau fibril ThT inconclusive
Cc1ccc(C)c(NC(=O)C(Cc2ccccc2)N2Cc3ccccc3C2=O)c1 (configuration not stated)	TexasRed fluor 126µM[quencher]
COc1cc(OC)c(OC)cc1/C=N/Nc1nc2ccccc2[nH]1	Tau fibril ThT inconclusive
COCCNC(=O)c1c(N)sc2c1CCCC2	Tau fibril FP inconclusive, Tau fibril ThT 28µM, TRb-SRC2 inh inconclusive
Cc1ccc(Cl)cc1NC(=O)CN1C=NS(=O)(=O)c2ccccc21	none
O=C1NC(=S)CN1c1ccccc1	Tau fibril FP inconclusive, Tau fibril ThT 32µM
Cn1nc(-c2ccc(Cl)cc2)nc2c(=O)n(C)c(=O)nc1-2	Tau fibril FP inconclusive, Tau fibril ThT 8.9µM, TRb-SRC2 inh inconclusive
CC1(C)N=C(SCc2ccc(Cl)cc2)c2ccccc2N1	Tau fibril ThT inconclusive, Tau fluor cs 10µM[quencher]
COc1ccc(Br)cc1C1CC(=O)N2CN(C)CSC2=C1C#N (configuration not stated)	Tau fibril FP inconclusive, Tau fibril ThT inconclusive
CC1=C(c2ccc(C(C)C)cc2)S(=O)(=O)N=C1N1CCC(C(=O)NCCc2ccco2)CC1	Tau fibril ThT inconclusive, TexasRed fluor 25µM[quencher]
COc1cccc2c1C(=O)c1c(O)c3c(c(O)c1C2=O)C[C@](O)(C(=O)CO)C[C@H]3O[C@@H]1C[C@H](N)[C@H](O)[C@H](C)O1	TexasRed fluor 15.8µM[fluorescent], TRb-SRC2 inh 14.1µM (no result: Tau fibril FP, Tau fibril ThT, Tau fluor cs)
CCC#CCOCC(=S)Nc1ccccc1	none
CCS(=O)(=O)c1ncc(N(Cc2ccccc2)Cc2ccco2)c(C(=O)Nc2ccc(C)c(C)c2)n1	none
COc1ccc(NC(=O)CN2C(=O)C(C)(C)c3ccccc32)cc1Cl	none
COc1ccc(OC)c(N=c2oc3cc(O)ccc3cc2C(N)=O)c1	Tau fibril FP inconclusive, Tau fibril ThT 31.6µM, Tau fluor cs inconclusive
O=C(Nc1ccc(Br)c2ccccc12)c1ccc2ccccc2c1O	Tau fibril FP inconclusive, Tau fibril ThT 17.8µM, Tau fluor cs 17.8µM[quencher]
Cc1cccc(OCCSc2nc3ccc(NC(=O)c4cccs4)cc3s2)c1	Tau fibril FP 7.1µM, Tau fluor cs inconclusive
CCOc1ccc(CCNC(=O)c2ccc3[nH]c(C)c(C)c3c2)cc1	Tau fibril ThT inconclusive, Tau fluor cs 25.1µM[quencher]
